Measurements as given in PubChem BioAssay (EPA / NIEHS).
Where “and” joins values, the source holds several entries; their conditions need not be identical. Identical values can stand only once. Results filed as inconclusive are left out. A structure can be active in one record and inactive in another. Calls of active or inactive are those of the source. Rule for the calls: active = hit-call score of the fitted dose curve at least 0.9, where 1 is the maximum; inconclusive = response in the unintended direction; inactive = score below 0.9.

Experiments:
[1] = tested on: Sodium/Iodide Symporter (NIS), SLC5A5 (gene 6528); experiment: CPHEA_Stoker_NIS_Inhibition_RAIU: CPHEA's Radioactive Iodide Uptake (RAIU) Assay for Sodium/Iodide Symporter (NIS) Inhibition, Stoker and Laws Labs (AID 2283841)
Summary of the method: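 Iodide uptake read as CPM of intracellular 125I (final 329 pM) after 2 h room-temperature exposure in HEPES-buffered HBSS, pH 7.4. Human NIS-expressing HEK293T cells; six concentrations 0.001–100 uM, 0.5% DMSO, normalised to DMSO wells.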

[2] = CPHEA_Stoker_NIS_Cytotoxicity: Cytotoxicity Assessment for CPHEA's Radioactive Iodide Uptake (RAIU) Assay for Sodium/Iodide Symporter (NIS) Inhibition, Stoker and Laws Labs (AID 2283897);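 for AC50: active means loss of ATP signal versus DMSO meaning cytotoxicity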
Summary of the method: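 CellTiter-Glo ATP luminescence gauged viability in HEK293T cells expressing human NIS after 2 h chemical exposure. Concentrations ran 0.001–100 uM in 0.5% DMSO; DMSO served as baseline for the loss-of-signal fit.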

[3] = molecular target: human Thyroid hormone Receptor alpha (TRa), THRA (gene 7067) (UniProt P10827); experiment: ATG_hTRa_XSP2: Attagene TRANS-FACTORIAL Multi-Species (XSP2) HepG2 Assay for human Thyroid hormone Receptor alpha (TRa) (AID 2283838)
Summary of the method: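 Gain-of-signal in reporter mRNA, relative to DMSO, after 24 h dosing of transfected HepG2; quantitation by RT-PCR fragment analysis on capillary electrophoresis.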

[4] = molecular target: frog Thyroid hormone Receptor alpha (TRa), thra-a (gene 397942) (UniProt P15204); experiment: ATG_frTRa_XSP2: Attagene TRANS-FACTORIAL Multi-Species (XSP2) HepG2 Assay for frog Thyroid hormone Receptor alpha (TRa) (AID 2283839);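 for AC50: AC50 reflects induction of frog TRa-driven reporter mRNA above DMSO baseline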
Summary of the method: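 HepG2 cells transiently transfected with multiplexed GAL4-UAS reporter units expressing chimeric frog TRα-Gal4; reporter mRNA read 24 h after dosing by RT-PCR, FAM-labelled primer extension, HpaI digest and capillary electrophoresis. Gain of signal fitted versus DMSO.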

[5] = molecular target: human Thyroid hormone Receptor beta (TRb), THRB (gene 7068) (UniProt P10828); experiment: ATG_hTRb_XSP2: Attagene TRANS-FACTORIAL Multi-Species (XSP2) HepG2 Assay for human Thyroid hormone Receptor beta (TRb) (AID 2283840);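 note: actives raise reporter mRNA so potency reflects agonist-like gain of signal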
Summary of the method: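 HepG2 cells were transiently transfected with GAL4-UAS multiplexed reporter units expressing chimeric NR-Gal4 proteins, dosed 24 h; reporter mRNA was quantified by RT-PCR, fluorescent labeling, HpaI digestion and capillary electrophoresis, fitted for gain of signal versus DMSO.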

Sequence of frog Thyroid hormone Receptor alpha (TRa), thra-a (gene 397942) (P15204 whole entry, looked up, the tested form may be a part): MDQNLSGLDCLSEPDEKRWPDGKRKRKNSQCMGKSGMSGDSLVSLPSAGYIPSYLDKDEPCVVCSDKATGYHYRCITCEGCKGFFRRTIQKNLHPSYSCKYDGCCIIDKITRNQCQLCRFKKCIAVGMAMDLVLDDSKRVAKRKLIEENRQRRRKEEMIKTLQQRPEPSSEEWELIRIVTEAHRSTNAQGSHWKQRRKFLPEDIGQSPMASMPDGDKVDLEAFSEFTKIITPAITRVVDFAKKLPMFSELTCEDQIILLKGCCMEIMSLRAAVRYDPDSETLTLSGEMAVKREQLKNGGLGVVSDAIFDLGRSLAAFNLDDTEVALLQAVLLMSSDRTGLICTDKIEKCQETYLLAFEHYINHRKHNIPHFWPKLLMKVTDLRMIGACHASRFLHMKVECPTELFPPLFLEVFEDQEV
Sequence of human Thyroid hormone Receptor beta (TRb), THRB (gene 7068) (P10828 whole entry, looked up, the tested form may be a part): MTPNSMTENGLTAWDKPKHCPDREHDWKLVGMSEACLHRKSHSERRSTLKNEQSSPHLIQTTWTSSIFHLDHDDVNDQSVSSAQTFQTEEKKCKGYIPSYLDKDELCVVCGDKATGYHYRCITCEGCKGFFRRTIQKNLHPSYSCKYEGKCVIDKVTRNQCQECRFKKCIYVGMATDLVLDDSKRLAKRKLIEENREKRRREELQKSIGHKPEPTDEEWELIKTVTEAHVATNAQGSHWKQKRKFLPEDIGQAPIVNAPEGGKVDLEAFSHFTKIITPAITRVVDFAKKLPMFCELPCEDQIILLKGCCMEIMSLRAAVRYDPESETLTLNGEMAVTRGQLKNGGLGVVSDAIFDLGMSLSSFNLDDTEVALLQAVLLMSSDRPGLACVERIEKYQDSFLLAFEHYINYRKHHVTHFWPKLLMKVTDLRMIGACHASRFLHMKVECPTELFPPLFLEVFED
Sequence of human Thyroid hormone Receptor alpha (TRa), THRA (gene 7067) (P10827 whole entry, looked up, the tested form may be a part): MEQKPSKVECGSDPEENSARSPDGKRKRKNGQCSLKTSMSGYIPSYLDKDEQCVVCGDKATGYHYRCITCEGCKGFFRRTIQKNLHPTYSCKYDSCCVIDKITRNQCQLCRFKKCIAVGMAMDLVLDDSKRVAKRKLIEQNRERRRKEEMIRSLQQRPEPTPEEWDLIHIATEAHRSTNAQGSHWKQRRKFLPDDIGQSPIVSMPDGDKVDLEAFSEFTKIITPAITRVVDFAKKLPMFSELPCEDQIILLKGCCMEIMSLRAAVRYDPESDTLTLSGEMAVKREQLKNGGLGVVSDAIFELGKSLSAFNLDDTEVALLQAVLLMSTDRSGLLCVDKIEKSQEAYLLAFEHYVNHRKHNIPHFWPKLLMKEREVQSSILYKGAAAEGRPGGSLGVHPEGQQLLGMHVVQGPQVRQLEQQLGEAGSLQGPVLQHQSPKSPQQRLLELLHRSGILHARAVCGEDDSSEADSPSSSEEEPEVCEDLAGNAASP

With `CC(C)(c1ccccc1)c1ccc(O)c(C(C)(C)c2ccccc2)c1` the outcome [1] was “inactive” and the outcome [2] was “inactive”.
With `CCN1CCC2(CC1)COc1cc3c(cc12)N(C(=O)c1ccc(-c2ccc(-c4nnc(C)o4)cc2C)cc1)CC3` the AC50 [1] was 72.8 µM (active) and the AC50 [2] was 8.43 µM (active).
With `[O-][Cl+2]([O-])O` the outcome [1] was “inactive” and the outcome [2] was “inactive”.
For `Cc1ccc2ccccc2c1C`, the outcome [1] was “inactive”.
For `CC12CC1(C)C(=O)N(c1cc(Cl)cc(Cl)c1)C2=O` (configuration not stated), the outcome [3] was “inactive”, the outcome [4] was “inactive” and the AC50 [5] was 63.2 µM (active). The outcome [5] was “inactive”.
For `CC1(C)Cc2cccc(O)c2O1`, the outcome [1] was “inactive”.
With `O=C(O)CCC(F)(C(F)(F)F)C(F)(F)F` the outcome [1] was “inactive”.
In the case of `CCC(C)(C)c1ccc(O)c(C(C)(C)CC)c1`, the outcome [1] is reported as “inactive” and the AC50 [2] is reported as 9.92 µM (active).
In the case of `CC1(C)CCC(Cc2ccc(Cl)cc2)C1(O)Cn1cncn1` (configuration not stated), the outcome [3] is reported as “inactive”, the outcome [5] is reported as “inactive” and the outcome [1] is reported as “inactive”. The outcome [2] was “inactive”.
In the case of `Oc1c(I)cc(I)cc1I`, the AC50 [3] is reported as 26 µM (active), the AC50 [4] is reported as 26.5 µM (active) and 25.7 µM (active) and the AC50 [5] is reported as 56.1 µM (active) and 16.2 µM (active).
In the case of `O=S(=O)(c1ccc(Cl)cc1)c1ccc(Cl)cc1`, the outcome [3] is reported as “inactive”, the outcome [4] is reported as “inactive” and the AC50 [5] is reported as 19.8 µM (active). The AC50 [1] was 9.92 µM (active) and the outcome [2] was “inactive”.
For `O=C(O)C(F)(F)C(F)(F)C(F)(F)C(F)(F)C(F)(F)C(F)(F)C(F)(F)C(F)(F)C(F)(F)C(F)(F)F`, the outcome [1] was “inactive”.
For `CC(=O)C=C(C)C`, the outcome [3] was “inactive”, the outcome [4] was “inactive” and the outcome [5] was “inactive”.
For `Oc1ccc(-c2ccccc2)cc1`, the outcome [3] was “inactive”, the outcome [4] was “inactive” and the outcome [5] was “inactive”.
With `CC(C)(C)c1cc(O)ccc1O` the outcome [3] was “inactive”, the outcome [4] was “inactive” and the outcome [5] was “inactive”.
With `O=C1C2(Cl)C3(Cl)C4(Cl)C(Cl)(Cl)C5(Cl)C3(Cl)C1(Cl)C5(Cl)C24Cl` (configuration not stated) the outcome [3] was “inactive”, the outcome [4] was “inactive” and the AC50 [5] was 10 µM (active). For the same compound, the outcome [1] was “inactive” and the outcome [2] was “inactive”.
For `C=C(C)C(=O)[O][Sn]([CH2]CCC)([CH2]CCC)[CH2]CCC`, the AC50 [1] was 5.24 µM (active) and the AC50 [2] was 1.25 µM (active).
In the case of `CC(C)C1CCC(Cc2ccc(Cl)cc2)C1(O)Cn1cncn1` (configuration not stated), the outcome [3] is reported as “inactive”, the outcome [4] is reported as “inactive” and the outcome [5] is reported as “inactive”. For the same compound, the AC50 [1] was 20 µM (active) and the AC50 [2] was 87.6 µM (active).
In the case of `COP(=O)(OC)O/C(=C\Cl)c1cc(Cl)c(Cl)cc1Cl`, the outcome [4] is reported as “inactive”, the outcome [5] is reported as “inactive” and the outcome [1] is reported as “inactive”. The outcome [2] was “inactive”.
In the case of `C[C@]12CC[C@H](O)CC1=CC[C@@H]1[C@@H]2CC[C@]2(C)C(=O)CC[C@@H]12`, the outcome [5] is reported as “inactive”.
With `C[C@]12CCC(=O)C[C@@H]1CC[C@@H]1[C@@H]2CC[C@]2(C)[C@@H](O)CC[C@@H]12` the outcome [3] was “inactive”, the outcome [4] was “inactive” and the AC50 [5] was 0.421 µM (active).
With `CC(C)(C)CC(C)(C)c1ccc(O)cc1` the outcome [4] was “inactive”, the outcome [5] was “inactive” and the outcome [1] was “inactive”. The outcome [2] was “inactive”.
For `Clc1ccc(C2(Cn3cncn3)CC(Br)CO2)c(Cl)c1` (configuration not stated), the outcome [3] was “inactive”, the AC50 [4] was 5.44 µM (active) and the outcome [4] was “inactive”. For the same compound, the outcome [5] was “inactive”, the outcome [1] was “inactive” and the outcome [2] was “inactive”.
